Drawing on PubChem BioAssay (EPA / NIEHS), this text covers outcome and AC50 for 21 compounds.

Structures are written as SMILES. Results filed as inconclusive are left out. Activity calls are given as the source filed them. How the source made its calls, unless noted: active means hit-call score of the fitted dose curve at least 0.9, where 1 is the maximum; inactive means score below 0.9.

Test [1] is described as follows: CCTE_Shafer_MEA_acute_burst_percentage_mean: CCTE's Neural Acute Assay for Percentage of Spikes in a Burst, Shafer Lab (AID 2284017).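 On AC50: curve fitted for loss of signal so potency reflects decreased burst percentage.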 A digest of the protocol:
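Primary rat cortical neurons on 16-electrode MEA wells; 40 min baseline recorded at DIV 13 or 15, then 40 min after compound (0.03-40 uM) at 37 C. Well-mean fraction of spikes in single-electrode bursts; percent change from baseline, DMSO as negative control.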

Test [2] can be described thus: CCTE_Shafer_MEA_acute_burst_percentage_std: CCTE's Neural Acute Assay for Standard Deviation of Burst Percentage, Shafer Lab (AID 2284018).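 Further: fitted in the negative direction so actives lower burst percentage SD.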 The method, boiled down: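 Rat primary cortical neurons on 48-well MEAs, DIV 13 or 15, 37 C. 40-min baseline then 40-min recording with compound (0.03-40 uM); well-level SD of per-electrode burst spike percentage, expressed as percent change from baseline.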

The nature of test [3]: CCTE_Shafer_MEA_acute_per_network_burst_spike_number_std: CCTE's Neural Acute Assay for Standard Deviation of Number of Spikes in a Network Burst, Shafer Lab (AID 2284020).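 Further: fitted for decrease in spike-number SD versus DMSO so actives lower it.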 A digest of the protocol:
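Rat cortical cultures, DIV 13/15, 37 C; 20-min stabilisation, 40-min baseline, compound 0.03-40 uM, 40-min re-record. Spikes detected at 8x rms noise (300-5000 Hz band-pass). Readout: % change from baseline in per-burst spike-number SD.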

Test [4] is described as follows: CCTE_Shafer_MEA_acute_per_network_burst_electrodes_number_mean: CCTE's Neural Acute Assay for Mean Number of Electrodes in a Network Burst, Shafer Lab (AID 2284021).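 Further: curves fitted for decreases only so hits reduce electrodes per burst.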 The method, boiled down: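 Percent change from baseline in average electrode count per network burst, rat cortical cultures on 48-well MEAs; 40-min recordings each side of exposure, DIV 13 or 15; threshold 8x rms noise; DMSO as negative control.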

Test [5] can be described thus: CCTE_Shafer_MEA_acute_network_burst_percentage: CCTE's Neural Acute Assay for Percentage of Network Bursts, Shafer Lab (AID 2284022).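 Further: curves fitted for loss so actives lower network burst percentage.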 A digest of the protocol:
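On DIV 13 or 15, at least three wells of rat cortical neurons per compound are dosed at 0.03-40 uM. Spontaneous firing is detected at 8x rms noise for 40 min before and after dosing at 37 C. The percent change in network-burst spike share is reported.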

A short description of test [6]: CCTE_Shafer_MEA_acute_cross_correlation_area: CCTE's Neural Acute Assay for Area of Cross Correlation, Shafer Lab (AID 2284024).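 Further: area under pooled inter-electrode spike cross-correlation near zero lag as percent change from own baseline; curves fitted for loss of cross-correlation area so actives lower synchrony.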 The method, boiled down: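 Extracellular recordings from cultured rat cortical neurons measure network synchrony as cross-correlation area; each well's post-compound value (0.03-40 uM, 40 min) is compared with its own 40 min baseline to give percent change.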

Test [7] in a line: CCTE_Shafer_MEA_acute_cross_correlation_HWHM: CCTE's Neural Acute Assay for Cross Correlation at Half Width at Half Maximum, Shafer Lab (AID 2284026).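 Further: spontaneous network firing of rat primary cortical neurons on multiwell microelectrode arrays; percent change per well from pre-dose baseline in spike cross-correlogram half width; hits are a decrease in cross-correlogram half width relative to DMSO.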 A digest of the protocol: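 Percent change in cross-correlogram half width at half maximum, narrower meaning more synchrony, was derived per well from paired 40-min recordings before and during exposure to 0.03-40 uM compound in rat cortical cultures at 37 C.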

The nature of test [8]: CCTE_Shafer_MEA_acute_synchrony_index: CCTE's Neural Acute Assay for Synchrony, Shafer Lab (AID 2284027).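 Further: network synchrony index of spontaneous spiking in primary rat cortical neurons on MEAs; fitted for loss of signal so actives lower synchrony relative to DMSO.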 A digest of the protocol: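 Rat cortical cultures, DIV 13/15; spikes detected at 8x rms noise, 300-5000 Hz band-pass. Compound 0.03-40 uM, ≥3 wells; 40-min pre- and post-exposure recordings, 37 C. Readout: % change in synchrony index; loss-of-signal fit vs DMSO.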
The nature of test [9]: CCTE_Deisenroth_AIME_384WELL_CTox_Inactive: Cytotoxicity Assessment (CTOX) in CCTE's 384-well Estrogen Receptor Transactivation Assay without AIME metabolic competence (metabolism negative), Deisenroth Lab (AID 2284039; active means hit-call score of the fitted dose curve at least 0.9, where 1 is the maximum;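 further: cell viability via live-cell protease substrate cleaved to fluorescent probe; cells exposed 24 h to medium preincubated 2 h with alginate-water beads without S9; loss of fluorescence signal means loss of viability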). The method, boiled down:
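VM7Luc4E2 human breast cells received conditioned medium from a 2 h incubation of chemical with alginate-water microspheres (no S9), then were exposed 24 h. Viability was read as protease-substrate cleavage to a fluorescent probe; loss of signal was fitted bidirectionally over 0.002–200 uM.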

In test [10] the target is Estrogen receptor (Homo sapiens) (UniProt P03372). In words: CCTE_Deisenroth_AIME_384WELL_LUC_Active: CCTE's 384-well Estrogen Receptor Transactivation Assay with AIME metabolic competence (ERTA luciferase; metabolism positive), Deisenroth Lab (AID 2284030; active means hit-call score of the fitted dose curve at least 0.9, where 1 is the maximum). The method, boiled down:
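Estrogenic luciferase signal in VM7Luc4E2 cells is measured at 24 hour, after chemicals have been preconditioned 2 hours with PB/BNF-induced rat hepatic S9 in alginate. Gain of signal is fitted relative to 17beta-estradiol, across 0.002 - 200 uM.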

Test [11] shares this target. The test can be described thus: CCTE_Deisenroth_AIME_384WELL_LUC_Inactive: CCTE's 384-well Estrogen Receptor Transactivation Assay without AIME metabolic competence (ERTA luciferase; metabolism negative), Deisenroth Lab (AID 2284038; active means hit-call score of the fitted dose curve at least 0.9, where 1 is the maximum;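 further: hits raise estrogen receptor luciferase signal so potencies reflect agonists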). A digest of the protocol:
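Metabolism-negative mode: AIME lids stamped in alginate-water, no hepatic S9. 2 h chemical incubation → medium onto VM7Luc4E2 ERTA, 24 h. Readout luciferase luminescence; gain-of-signal fit vs 17beta-estradiol. Conc. 0.002 - 200 uM.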

Test [12] shares this target. In words: CCTE_Deisenroth_AIME_384WELL_LUC_Shift: CCTE's 384-well Estrogen Receptor Transactivation Assay with AIME metabolic competence data shift (ERTA luciferase; difference in metabolism positive and negative), Deisenroth Lab (AID 2284041).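 Further: shift is response with S9 minus without S9 so positive means metabolism raised ER signal.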 The method, boiled down:
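Chemicals (0.002–200 uM, 10 points) pre-incubated 2 h with alginate-encapsulated induced male Sprague Dawley rat liver S9 or S9-free, then medium applied 24 h to VM7Luc4E2 cells; luciferase. Endpoint is per-concentration difference, S9-positive minus negative.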

Test [13] can be described thus: CCTE_Shafer_MEA_dev_firing_rate_mean: CCTE's Neural Network Formation Assay for Mean Firing Rate, Shafer Lab (AID 2284031).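 On AC50: curve fitted for loss of firing so AC50 reflects decreased mean firing rate.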 A digest of the protocol: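 Read-out: spike count/recording length, averaged over active electrodes, then AUC across days 5, 7, 9, 12. Rat cortical cultures on MEA; continuous 12-day exposure, media and treatment renewed DIV 5, 9; DMSO baseline.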

Test [14] in a line: CCTE_Shafer_MEA_dev_per_burst_spike_percent: CCTE's Neural Network Formation Assay for Percent of Spikes in a Burst, Shafer Lab (AID 2284032).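 On AC50: fitted as a decrease in burst spike percentage below DMSO baseline.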 The method, boiled down: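 Value is trapezoidal AUC over recordings on days 5, 7, 9 and 12 of the well-mean fraction of spikes falling in single-electrode bursts; rat cortical cultures exposed continuously from plating, treatment renewed DIV 5 and 9, fitted downward against DMSO.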

Test [15] is described as follows: CCTE_Shafer_MEA_dev_active_electrodes_number: CCTE's Neural Network Formation Assay for Number of Active Electrodes, Shafer Lab (AID 2284040; active means hit-call score of the fitted dose curve at least 0.9, where 1 is the maximum;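 further: potency for loss of active electrodes versus DMSO so lower counts are hits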). The method, boiled down:
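Developing rat cortical networks on MEAs, exposed DIV 0–12. Value is the AUC of active-electrode counts (≥5 spikes/min) from days 5, 7, 9, 12, relative to DMSO.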

Test [16] in a line: CCTE_Shafer_MEA_dev_burst_rate: CCTE's Neural Network Formation Assay for Burst Rate, Shafer Lab (AID 2284042).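 On AC50: potency for loss of burst rate below DMSO control.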 A digest of the protocol:
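Rat primary cortical cultures on PEI/laminin MEA; compound from plating, re-dosed at DIV 5, 9 media change. Single-electrode bursts/recording length, well mean of active electrodes; AUC over DIV 5–12 recordings; loss-of-signal vs DMSO.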

Test [17] is described as follows: CCTE_Shafer_MEA_dev_bursting_electrodes_number: CCTE's Neural Network Formation Assay for Number of Bursting Electrodes, Shafer Lab (AID 2284043; active means hit-call score of the fitted dose curve at least 0.9, where 1 is the maximum;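 further: potency is for loss of bursting electrodes relative to DMSO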). The method, boiled down:
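Rat cortical primary neurons, 48-well MEA, 16 electrodes/well; dosing DIV 0–12, re-dosed with full media change DIV 5, 9. Recordings DIV 5/7/9/12, AxIS adaptive spike detector; bursting electrode = ≥1 burst/2 min. AUC across days; loss of signal vs DMSO.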

A short description of test [18]: CCTE_Shafer_MEA_dev_per_burst_interspike_interval: CCTE's Neural Network Formation Assay for Burst Interspike Interval, Shafer Lab (AID 2284044).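 On AC50: potency for a decrease of within-burst interspike interval below DMSO level.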 The method, boiled down:
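Spontaneous activity of maturing rat cortical networks is recorded on DIV 5, 7, 9 and 12 under chronic compound exposure beginning at plating. Endpoint: burst interspike interval well-mean, collapsed into trapezoidal AUC and fitted in the negative direction relative to DMSO.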

The nature of test [19]: CCTE_Shafer_MEA_dev_burst_duration_mean: CCTE's Neural Network Formation Assay for Mean Burst Duration, Shafer Lab (AID 2284045).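 On AC50: curve fitted for loss meaning shorter burst duration than DMSO.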 The method, boiled down:
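Rat cortical cultures, 1.5 x 10^5 cells/well with laminin drop; continuous dosing days 0–12, media plus treatment refreshed DIV 5, 9. AxIS adaptive spike detection; mean single-electrode burst duration, AUC over four recordings, negative direction vs DMSO.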

Test [20] in a line: CCTE_Shafer_MEA_dev_interburst_interval_mean: CCTE's Neural Network Formation Assay for Mean Interburst Interval, Shafer Lab (AID 2284046).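 Further: well-mean interburst interval of bursting electrodes as AUC over four recording days; curve fitted for decrease in interburst interval relative to DMSO.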 The method, boiled down:
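Rat cortical neurons, 1.5 x 10^5 cells/well, 48-well MEA; compound from day 0 through DIV 12, media and treatment renewed DIV 5/9. Recordings DIV 5, 7, 9, 12; well-mean interburst interval → trapezoidal AUC, loss direction vs DMSO.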

By AC50 is commonly meant the midpoint of the concentration-response curve, whichever way the signal moves.

Chain of Estrogen receptor (Homo sapiens) (P03372 whole entry, looked up): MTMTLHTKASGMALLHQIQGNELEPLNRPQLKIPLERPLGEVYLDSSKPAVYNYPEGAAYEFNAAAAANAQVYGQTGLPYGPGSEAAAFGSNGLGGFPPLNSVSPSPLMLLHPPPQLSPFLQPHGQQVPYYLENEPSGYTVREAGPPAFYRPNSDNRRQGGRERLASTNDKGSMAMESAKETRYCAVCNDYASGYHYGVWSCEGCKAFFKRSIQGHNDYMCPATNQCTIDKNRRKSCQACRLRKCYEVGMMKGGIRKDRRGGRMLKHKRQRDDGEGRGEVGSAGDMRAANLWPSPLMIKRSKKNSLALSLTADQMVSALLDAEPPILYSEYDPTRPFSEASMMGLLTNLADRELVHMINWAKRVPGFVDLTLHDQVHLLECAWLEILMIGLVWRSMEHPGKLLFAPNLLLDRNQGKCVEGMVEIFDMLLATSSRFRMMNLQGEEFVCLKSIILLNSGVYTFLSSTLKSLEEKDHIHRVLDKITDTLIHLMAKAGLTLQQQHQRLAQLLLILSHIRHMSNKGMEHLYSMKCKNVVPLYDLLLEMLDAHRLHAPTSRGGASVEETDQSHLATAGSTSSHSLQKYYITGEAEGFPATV

As for `NCCNCCN`, the result in test [1], in [2], in test [3], in test [4], in test [5] and in test [6] was inactive. Besides, the result in test [7] and in test [8] was inactive.

In the case of `OC[C@H]1O[C@H](O[C@]2(CCl)O[C@H](CCl)[C@@H](O)[C@@H]2O)[C@H](O)[C@@H](O)[C@H]1Cl`, the compound was classed as inactive in [1], in test [2], in test [3], in test [4], in [5] and in [6]. Also, the call in test [7] and in test [8] was inactive.

For the compound `NC(=O)NC1NC(=O)NC1=O` (stereo unspecified), the compound was called inactive in test [9].

Regarding `NCCCN1CCOCC1`, the call in test [10], in test [11], in test [9] and in test [12] was inactive.

On to `CC(=O)[C@H]1CC[C@H]2[C@@H]3CC=C4C[C@@H](O)CC[C@]4(C)[C@H]3CC[C@]12C`, for which the AC50 in test [1] was 2.98 µM (active); in [5], 0.0267 µM (active); in test [6] it was 0.003 µM (active); in [8], 0.00409 µM (active). Further, the compound was called inactive in test [2], in [3], in [4] and in [7].

Regarding `CCC(=O)/C=C/C1C(C)=CCCC1(C)C` (stereo unspecified), the result in [9] was inactive.

On to `O=C(O)c1ccc(C(=O)O)cc1`, for which the compound was classed as inactive in test [9].

In the case of `NCCCCCCN`, the call in test [9] was inactive.

Take `CCCCC(CC)COC(=O)/C=C\C(=O)OCC(CC)CCCC` (stereo unspecified): in [9], the call was inactive.

On to `COc1cc(C=O)ccc1OC(=O)C(C)C`, for which the result in [1], in test [2], in test [4], in [5], in test [6] and in test [7] was inactive. Also, the result in test [8] was inactive. Further, the AC50 in [3] was 3.76 µM (active).

On to `O=C(O)c1ccc([N+](=O)[O-])cc1`, for which the outcome in test [9] was inactive.

`c1ccc2c(c1)c1cccc3ccc4cccc2c4c31`: the outcome in test [13], in test [14], in test [16], in test [18], in [19] and in test [20] was inactive. Also, the AC50 in test [15] is 3.19 µM (active); in test [17] it was 3.33 µM (active).

Turning to `C[C@H]1C[C@@H]2[C@H]([C@@H](O)C[C@@]3(C)[C@H]2CC[C@]3(O)C(=O)CO)[C@@]2(C)C=CC(=O)C=C12`, the compound was classed as inactive in [1], in test [2], in test [3], in test [4], in test [5] and in test [7]. In addition, the compound was classed as inactive in [8]. The AC50 in [6] is 0.0045 µM (active).

On to `CCCCCCCCCC=O`, for which the compound was called inactive in test [10], in [11] and in test [12].

Turning to `N#Cc1ccc(CC(=NNC(=O)Nc2ccc(OC(F)(F)F)cc2)c2cccc(C(F)(F)F)c2)cc1`, the AC50 in test [13] was 0.363 µM (active); in test [14] it was 0.301 µM (active); in test [15], 0.692 µM (active); in test [16] it was 0.24 µM (active); in test [17], 0.297 µM (active); in test [18] it was 0.301 µM (active). For the same compound, the values for the AC50 in [19] and in [20] were 0.358 µM (active) and 0.0632 µM (active), respectively.

As to `CN(C)CCCN`, the compound was called inactive in [10], in test [11], in [9] and in test [12].

For `CC(C)=CCCC(C)CC=O` (stereo unspecified), in [9], the compound was called inactive.

Take `CC(=O)OCCOC(C)=O`: the call in test [10], in [11], in test [9] and in test [12] was inactive.

On to `CCCCCCCCCCCCCOS(=O)(=O)O`, for which, in test [9], the AC50 was 96.3 µM (active).

Take `OCCOCCOCCOCCO`: the AC50 in [10] is 0.000342 µM (active); in test [11], 0.00171 µM (active). The call in test [9] and in test [12] was inactive.

Turning to `CCCCCCCCC=O`, the compound was called inactive in test [1], in test [2], in test [3], in test [4], in test [5] and in [6]. Also, the compound was called inactive in test [7] and in [8].
